NS1 inh – influenza NS1 inhibition | 270,000 compounds, 0.4% hits | Potency, µM (series often up to 46.1 µM); calls by dose curve; also: actives are rising curves; nearly all actives have a fitted effect of over 50% in size
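Recovery from NS1-induced slow growth read by OD600 in budding yeast switched to galactose assay medium (pH 6.0, -URA) at 1:100 dilution. Compound 23 nl per well; the matching strain lacking NS1 serves as control.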
Pf growth 48h – inhibits P. falciparum growth in the first generation, 48 h | P. falciparum luciferase growth in erythrocytes, 48 h | Potency, µM (top dose mostly 28.7 µM), usual class: inhibitors | 310,000 compounds, 5.9% hits
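Read-out is firefly luciferase luminescence from an integrated reporter in P. falciparum, so falling signal marks reduced parasite growth. Infected erythrocytes were at 2% hematocrit and 0.1% parasitemia (final) in Albumax-supplemented RPMI 1640.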
Pf growth 96h – inhibits malaria parasite growth, 96 h | 320,000 compounds, 6.9% hits | P. falciparum luciferase reporter growth, 96 h | Potency, µM (highest dose often 28.7 µM), hits mostly inhibitors
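Readout is luminescence from an integrated firefly luciferase in P. falciparum. Red cells, 2% hematocrit and 0.05% parasitemia final, were cultured with compound through two parasite generations (96 hours) at 37 C, 5% CO2.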
CHX counter – counter-screen hit for Shiga toxin inhibitors, cycloheximide | cell reporter, cycloheximide protein synthesis inhibition counterscreen | max response, % | 300,000 compounds, 12% hits; in the data active = max response mostly above about 13%, no sharp cut-off; inactive = mostly below about 14%; also: read at 38.3 µM for the half of the compounds with a filed dose
Sm TGR block – S. mansoni TGR enzyme inhibition | purified TGR, DTNB reduction, TNB absorbance 405 nm | Q962Y6 | AID 485364 | Potency, µM (titrated, usually from 114 µM), actives largely listed as inhibitors | 360,000 compounds, 3% hits; also: nearly all actives have a fitted effect of over 60% in size
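First, TGR (20 nM dispensed) and NADPH were mixed with compound. Second, a 15 min room-temperature incubation followed. Third, further NADPH and then DTNB were added to start the reaction. Finally, TNB absorbance was monitored kinetically.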
Shiga toxin inh – inhibitors of Shiga toxin in Vero cells | AID 2315 | 290,000 compounds, 9.2% hits | inhibition, % at 38.7 µM | Vero cells, Shiga toxin protein synthesis inhibition reporter; in the data active = inhibition mostly above about 28%, no sharp cut-off; inactive = mostly below about 43%
Each line names hits and unclear results; the compound was inactive in the other large screens; ! = a repeat was not active. In the library only some 21% were active in any assay of this set; here they are far more common. Unless noted, calls follow the shape of the dose curve; as a rule, active = well fitted curve in the direction sought with a large enough effect; inconclusive = small, poorly fitted or top-dose-only effect, or another doubt; inactive = no such curve, though single readings can be large; an effect the other way counts as inactive or inconclusive.

COc1ncccc1-c1nnn(-c2ccccc2)n1	CHX counter 43, Shiga toxin inh 55
COc1ccc(C(=O)Nc2ccnn2C2CCN(Cc3cccnc3)CC2)cc1	none
O=C(O)c1ccc2c(c1)C(=O)N([C@H](Cc1ccc(O)c(O)c1)C(=O)O)C2=O	Sm TGR block 13µM (no result: NS1 inh)
FC(F)(F)c1cnc2c(-c3ccccc3)n[nH]c2c1	CHX counter 29, Shiga toxin inh 83
O=C1C(=O)N(Cc2cccnc2)C(c2cccc(O)c2)/C1=C(\O)c1ccc2c(c1)OCCO2 (centres undefined)	CHX counter 25, Shiga toxin inh 74
COc1ccc(NC2CCCN(C(=O)c3ccccc3N3CCOCC3)C2)cc1OC (centres undefined)	none
CC(C)c1ccc(/C=C(\c2nc3ccccc3[nH]2)S(=O)(=O)c2ccccc2)cc1	Pf growth 48h 5.9µM, Pf growth 96h 2.3µM, CHX counter 18
CC1(C)Cc2nc3oc4c(NCCCN5CCOCC5)ncnc4c3cc2CO1	Pf growth 96h inconclusive
COc1ccc(CNC(=O)C2CCN(S(=O)(=O)N3CCC(C)CC3)CC2)c(OC)c1	none (no result: NS1 inh, Pf growth 48h, Pf growth 96h, CHX counter, Shiga toxin inh)
N#C/C(=C\Nc1ccccc1SC(F)(F)F)c1nc(-c2ccc(Cl)cc2)cs1	NS1 inh inconclusive
COC(=O)c1ccc(N=CC2=C(O)CC(c3ccccc3)CC2=O)cc1 (centres undefined)	NS1 inh inconclusive
CCCC(=O)Nc1nc2c(s1)CC(C(C)(C)C)CC2 (centres undefined)	none (no result: NS1 inh, Pf growth 48h, Pf growth 96h, CHX counter, Shiga toxin inh)
O=C(NCCC(=O)N1CCc2ccccc21)c1ccco1	CHX counter 30, Shiga toxin inh 76
O=C(Cc1ccc(Cl)cc1)Nc1nnc2n1CCS2	none (no result: NS1 inh, Pf growth 48h, Pf growth 96h, CHX counter, Shiga toxin inh)
Cc1ccc2cn[nH]c2c1NC(=S)NC(=O)c1ccccc1	Sm TGR block 14µM
COc1cc(C(=S)N2CCOCC2)ccc1OC(=O)/C=C/c1ccco1	Pf growth 96h inconclusive, CHX counter 20.5, Sm TGR block inconclusive (no result: NS1 inh)
COC(=O)c1cc2ccsc2n1Cc1nc(-c2cccc(Cl)c2)oc1C	Pf growth 96h 4.1µM (no result: Pf growth 48h)
CC1CCN(S(=O)(=O)c2ccc3c(c2)N(CC(=O)NCc2cccnc2)C(=O)CS3)CC1	none
O=Cc1cc(-c2ccccc2)[nH]c1-c1ccccc1	CHX counter 23.7 (no result: Shiga toxin inh)
CCOc1ccccc1-n1c(SCC(=O)N2CCOCC2)nc2ccccc2c1=O	none
CCC(CC)COC(=O)C1=C(C)NC(=O)NC1c1ccccc1Br (centres undefined)	none (no result: Shiga toxin inh)
Cc1ccccc1CC(=O)N1CCCc2ccccc21	Pf growth 96h inconclusive
Cn1c(=O)n(C)c2cc(NC(=O)c3ccc(F)cc3)c(Br)cc21	Pf growth 48h inconclusive, Pf growth 96h 2.9µM
O=C(CN1C(=O)NC2(CCCC2)C1=O)Nc1cccc(Cl)c1	none
CC1(C)CC(=O)C(C2C3=C(CC(C)(C)CC3=O)Oc3ccccc32)C(=O)C1 (centres undefined)	Sm TGR block 5µM
Cn1ccc2cc(S(=O)(=O)N3CCN(C(=O)Nc4ccccc4F)CC3)ccc21	none (no result: NS1 inh, Pf growth 48h, Pf growth 96h, CHX counter, Shiga toxin inh)
C#CCOc1ccc(-c2nnc(Nc3cccc(C)c3)c3ccccc23)cc1	none (no result: NS1 inh, Pf growth 48h, Pf growth 96h, CHX counter, Shiga toxin inh)
COc1ccc(C(=O)Nc2ccnn2C2CCN(C(C)CSC)CC2)cc1 (centres undefined)	Pf growth 96h 2.9µM
CCC1(c2ccc(F)cc2)NC(=O)N(CC(=O)Nc2ccccc2C)C1=O (centres undefined)	none
CCOC(=O)N1CCC(N2CCN(S(=O)(=O)c3ccc4ccccc4c3)CC2)CC1	Pf growth 96h 12µM (no result: Pf growth 48h)
Cc1ccccc1OCCC(=O)OCC(=O)Nc1ccc(N2CCOCC2)cc1	CHX counter 14
CC(=O)n1nc(-c2ccc(C)cc2)nc1NCc1ccc(F)cc1	Pf growth 96h inconclusive
COc1cc(OC)c2ccc(=O)oc2c1C(CC(=O)N1CCCC1)c1ccc(N(C)C)cc1 (centres undefined)	Pf growth 48h inconclusive, Pf growth 96h inconclusive, CHX counter 22.4!
CCOC(=O)c1c(/N=C/c2c(O)n(-c3cccc(C)c3)c(=O)[nH]c2=O)sc2c1CCCC2	Pf growth 96h inconclusive, Sm TGR block 89µM
NC(=O)c1c(NC(=O)C2CC=CCC2C(=O)O)sc2c1CCCCC2 (centres undefined)	Pf growth 96h inconclusive, Sm TGR block 50.1µM
